# Measurements as given in PubChem BioAssay (Tox21).
# Results filed as inconclusive are left out. Entries that show only a call come without a potency. Calls of active or inactive are those of the source. The call rests on the fitted dose curve; in most records, active means well fitted activation curve with a large enough effect in the signal ratio in the repeat runs, with a control signal flat (not every such curve was filed as active); inconclusive means weak or mixed curves, or effect the other way; inactive means no such curve, though single readings can be large or run the other way; the % refers to the signal ratio.
# Molecular target: Androgen receptor (Homo sapiens) (UniProt P10275)
# Sequence (P10275 whole entry, looked up): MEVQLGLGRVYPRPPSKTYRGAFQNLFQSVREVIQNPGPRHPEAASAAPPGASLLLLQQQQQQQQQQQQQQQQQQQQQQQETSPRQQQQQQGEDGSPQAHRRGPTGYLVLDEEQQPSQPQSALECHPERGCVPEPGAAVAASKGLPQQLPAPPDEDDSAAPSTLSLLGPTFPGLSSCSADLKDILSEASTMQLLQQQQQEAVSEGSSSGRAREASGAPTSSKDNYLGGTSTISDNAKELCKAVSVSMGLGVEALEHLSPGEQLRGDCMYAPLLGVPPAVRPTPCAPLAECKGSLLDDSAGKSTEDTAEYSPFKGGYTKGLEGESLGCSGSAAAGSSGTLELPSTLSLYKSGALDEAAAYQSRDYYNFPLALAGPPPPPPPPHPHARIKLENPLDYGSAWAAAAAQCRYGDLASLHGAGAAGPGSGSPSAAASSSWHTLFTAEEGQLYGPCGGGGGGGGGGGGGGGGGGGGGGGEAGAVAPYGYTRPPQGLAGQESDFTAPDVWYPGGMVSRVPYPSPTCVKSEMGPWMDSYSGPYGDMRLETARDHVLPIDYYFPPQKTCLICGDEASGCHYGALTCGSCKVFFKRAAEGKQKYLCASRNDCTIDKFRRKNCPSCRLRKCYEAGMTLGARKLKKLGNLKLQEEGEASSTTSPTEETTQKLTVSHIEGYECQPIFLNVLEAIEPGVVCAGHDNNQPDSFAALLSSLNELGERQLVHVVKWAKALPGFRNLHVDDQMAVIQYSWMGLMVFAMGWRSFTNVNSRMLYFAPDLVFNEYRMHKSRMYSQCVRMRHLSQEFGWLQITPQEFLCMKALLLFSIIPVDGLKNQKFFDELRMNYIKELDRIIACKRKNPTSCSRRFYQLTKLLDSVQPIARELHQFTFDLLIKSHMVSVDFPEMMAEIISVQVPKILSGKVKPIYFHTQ
# Test: qHTS assay to identify small molecule agonists of the androgen receptor (AR) signaling pathway (AID 743036)
# Conditions: HEK293 AR-UAS-bla GripTite, beta-lactamase FRET ratio, 16 h; series mostly up to 62.4 µM
# Text: U.S. Tox21 Program National Center for Advancing Translational Sciences [NCATS] NIH Chemical Genomics Center [NCGC] U.S. Environmental Protection Agency [EPA] National Institutes of Environmental Health Sciences [NIEHS] National Toxicology Program [NTP] U.S. Food and Drug Administration [FDA] Tox21 Assay Overview: Androgen receptor (AR), a nuclear hormone receptor, plays a critical role in AR-dependent prostate cancer and other androgen related diseases. Endocrine disrupting chemicals (EDCs) and their interactions with steroid hormone receptors like AR may cause disruption of normal endocrine function as well as interfere with metabolic homeostasis, reproduction, developmental and behavioral functions. To identify the compounds that activate AR signaling, GeneBLAzer AR-UAS-bla-GripTite cell line (Invitrogen, Carlsbad, CA, USA) containing a beta-lactamase reporter gene under the control of an Upstream Activator Sequence (UAS) stably integrated into HEK293 cells was used to screen the Tox21 10K compound library.
# Tox21 Assay Protocol Summary: AR-bla cells were dispensed at 2,000 cells/6 uL/well of assay medium into black wall/clear-bottom 1536-well plates using a Multidrop Combi (ThermoFisher Scientific, Waltham, MA) dispenser. After the assay plates were incubated at 37C and 5% CO2 for 4 h, 23 nL of compounds dissolved in DMSO, positive controls or DMSO only was transferred to the assay plate by a Pintool station (Kalypsys, San Diego, CA). The plates were incubated at 37C and 5% CO2 for 16 h. Then 1 uL of LiveBLAzerTM B/G FRET substrate was added using a Bioraptr Flying Reagent Dispenser (FRD) workstation (Beckman Coulter, Indianapolis, IN, USA). The plates were incubated at room temperature for 2 h, and fluorescence intensity was measured by an Envision plate reader (PerkinElmer, Shelton, CT).
# Potency means the concentration at half of the fitted maximal effect.
row,Compound,Potency
1,C[C@H]1[C@H]2CC[C@H]3[C@@H]4CC=C5C[C@@H](N(C)C)CC[C@]5(C)[C@H]4CC[C@]23CN1C,inactive
2,Clc1ccc2cc3ccccc3cc2c1,inactive
3,CC(C)(C)C(=O)OCOC(=O)C1N2C(=O)CC2S(=O)(=O)C1(C)C (stereo not given),inactive
4,C=C(C)C(=O)OCC[N+](C)(C)C,inactive
5,CN1CCN(CCC(=O)N2c3ccccc3Sc3ccc(C(F)(F)F)cc32)CC1,inactive
6,CCCCCCCCCCCCCCCC(=O)OC[C@H](O)[C@H]1OC(=O)C(O)=C1O,inactive
7,O=C(O)c1ccc(Cl)c(Cl)c1,inactive
8,CCCCCCCCS(=O)C(C)Cc1ccc2c(c1)OCO2 (stereo not given),inactive
9,Cc1ccc(O)c2ncccc12,inactive
10,CCCCCCOC(=O)c1ccc(O)cc1,inactive
11,CCCCN1CCCC[C@H]1C(=O)Nc1c(C)cccc1C,inactive
12,Nc1ccc(N)c2ccccc12,inactive
13,O=C1c2c(O)ccc(Nc3ccc(CCO)cc3)c2C(=O)c2c([N+](=O)[O-])ccc(O)c21,inactive
14,Oc1ccc2c(c1)-c1ccccc1C2,inactive
15,NNC(=O)c1cccc(C(=O)NN)c1,inactive
16,CC[C@H](c1ccc(O)cc1)[C@@H](CC)c1ccc(O)cc1,inactive
17,ON=C1CCCC1,inactive
18,CC1(C)CCC(C)(C)c2cc(C(=O)Nc3ccc(C(=O)O)cc3)ccc21,inactive
19,O=C(Nc1cccc([N+](=O)[O-])c1)c1cc2ccccc2cc1O,inactive
20,O=C1CCCc2c1cc1ccc3cccc4ccc2c1c34,14 µM (active)
